Each structure is given as a SMILES string. Several values for one entry are separate records, joined by “and”; a condition that tells them apart may be missing. Equal entries are not always repeated. Where two headings read alike, the source gives them in different places.

The values below come from publication PMC5540273 (PLoS ONE, 2017).

One assay concerns DAPK2. The note with it: n = 1.
In the next assay the test system is DAPK3. The note with it: n = 1.
The test system of the next assay is T1, DCAMKL1.
T1 construct: gene DCLK1
To be noted: n = 1.

A further assay concerns T2, DCAMKL2.
T2 construct: gene DCLK2
To be noted: concentration: 1 μM, replicates: in singlicate; n = 1.

A further assay deals with T3, DCAMKL3.
T3 construct: gene DCLK3
The note with it: n = 1.

In the next assay the test system is DDR1. To be noted: n = 1.
In the next assay the test system is DDR2. The note with it: concentration: 1 μM, replicates: in singlicate; n = 1.
The next assay deals with T4, DLK.
T4 construct: gene MAP3K12
The note with it: n = 1.

For a further assay, the system named is T5, DMPK2.
T5 construct: gene CDC42BPG
The note with it: n = 1.

For the next assay, the system named is DMPK. To be noted: concentration: 1 μM, replicates: in singlicate; n = 1.
The mark [1] stands for this setting: concentration: 1 μM, replicates: in singlicate.
Setting [2] is: concentration: 1 μM,replicates: in singlicate, 1 µM.
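Note: KINOMEscan kinase panel screen.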

For `COc1cccc(-c2cc(-c3c[nH]nc3-c3ccccn3)ccn2)c1` [GW680338], the “%Inh” value with DAPK2 (setting [1]) was 22%; in the assay with DAPK3 (setting [1]) it was 23%; in the assay on DCAMKL1 (setting [1]), 13%; with DCAMKL2, 0%; in the assay on DCAMKL3 (setting [1]), 0%; in the assay with DDR1 (setting [1]), 3%. Also, the “%Inh” value in the assay with DDR2 is listed as 37%; with DLK (setting [1]), 28%; with DMPK2 (setting [1]), 6%; with DMPK, 0%.
`Cc1nnc(-c2ccc3occ(-c4ccc(S(C)=O)cc4)c3c2)[nH]1` (centres unmarked): the “%Inh” value in the assay with DAPK2 (setting [1]) is 5%; in the assay with DAPK3 (setting [1]) it was 10%; with DCAMKL1 (setting [1]) it was 0%; with DCAMKL2 it was 0%; with DCAMKL3 (setting [1]), 0%; in the assay on DDR1 (setting [1]), 0%. The “%Inh” value in the assay with DDR2 came to 5%; with DLK (setting [1]) it was 0%; with DMPK2 (setting [1]), 6%; in the assay with DMPK, 0%.
`Cc1cccc(-c2cc(Nc3ccncc3)c3ccccc3n2)n1` [GSK223675]: the “%Inh” value in the assay on DAPK2 (setting [1]) is on record as 0%; in the assay on DAPK3 (setting [1]) it was 9%; in the assay with DCAMKL1 (setting [1]), 3%; in the assay with DCAMKL2, 0%; with DCAMKL3 (setting [1]), 1%; in the assay on DDR1 (setting [1]) it was 9%. Besides, the “%Inh” value stood at 0% in the assay on DDR2, 0% with DLK (setting [1]), 7% with DMPK2 (setting [1]) and 0% in the assay with DMPK.
Turning to `Cc1ccccc1-n1cnc2c(N)ncnc21` [SKF-97510], the “%Inh” value with DAPK2 (setting [1]) is 10%; with DAPK3 (setting [1]), 12%; in the assay on DCAMKL1 (setting [1]), 0%; in the assay on DCAMKL2, 0%; with DCAMKL3 (setting [1]) it was 0%; in the assay on DDR1 (setting [1]), 11%. Also, the “%Inh” value in the assay on DDR2, in the assay on DLK (setting [1]), in the assay on DMPK2 (setting [1]) and in the assay on DMPK was 0% each time.
Take `O=S(=O)(c1ccc(-c2ccnc3[nH]ccc23)cc1)N1CCCC1` [GSK846226]: the “%Inh” value with DAPK2 (setting [1]) turned out to be 48%; with DAPK3 (setting [1]), 76%; in the assay on DCAMKL1 (setting [1]), 23%; with DCAMKL2, 0%; in the assay with DCAMKL3 (setting [1]) it was 0%; in the assay with DDR1 (setting [1]), 0%. Also, the “%Inh” value with DDR2 turned out to be 0%; with DLK (setting [1]), 0%; with DMPK2 (setting [1]) it was 15%; in the assay on DMPK, 3%.
On to `O=C(O)COc1ncnc2cc(-c3ccc4[nH]ncc4c3)sc12`, for which the “%Inh” value in the assay with DAPK2 (setting [1]) is on record as 0%; with DAPK3 (setting [1]), 5%; in the assay on DCAMKL1 (setting [1]), 0%; in the assay on DCAMKL2 it was 2%; with DCAMKL3 (setting [1]) it was 8%; in the assay with DDR1 (setting [1]), 0%. Also, the “%Inh” value with DDR2 stood at 7%; in the assay with DLK (setting [1]) it was 34%; in the assay with DMPK2 (setting [1]), 3%; with DMPK, 13%.
For `NC(=O)c1nnc2ccccc2c1N`, the “%Inh” value was 10% with DAPK2 (setting [1]); 6% in the assay with DAPK3 (setting [1]); 9% with DCAMKL1 (setting [1]); 30% in the assay on DCAMKL2; 0% with DCAMKL3 (setting [1]); 0% in the assay with DDR1 (setting [1]). For the same compound, the “%Inh” value with DDR2 is 11%; in the assay with DLK (setting [1]) it was 18%; with DMPK2 (setting [1]), 0%; with DMPK, 0%.
Regarding `COc1ccccc1CNC(=O)c1cc(C(=O)c2ccccc2C)c[nH]1` [GSK364507], the “%Inh” value in the assay on DAPK2 (setting [1]) worked out at 0%; in the assay on DAPK3 (setting [1]) it was 17%; in the assay with DCAMKL1 (setting [1]) it was 16%; in the assay on DCAMKL2 it was 16%; with DCAMKL3 (setting [1]) it was 4%; in the assay on DDR1 (setting [1]) it was 11%. For the same compound, the “%Inh” value with DDR2 was found to be 0%; with DLK (setting [1]) it was 15%; in the assay on DMPK2 (setting [1]), 5%; in the assay on DMPK, 0%.
Turning to `Cc1cccc(-c2nc(Nc3ccc4[nH]ncc4c3)c3ccccc3n2)n1` [GW857175], the “%Inh” value in the assay on DAPK2 (setting [1]) is 20%; with DAPK3 (setting [1]) it was 28%; in the assay with DCAMKL1 (setting [1]) it was 0%; with DCAMKL2 it was 14%; with DCAMKL3 (setting [1]) it was 0%; in the assay on DDR1 (setting [1]) it was 39%. For the same compound, the “%Inh” value with DDR2 is 17%; in the assay with DLK (setting [1]), 0%; in the assay with DMPK2 (setting [1]), 72%; in the assay with DMPK, 4%.
With `CN1C(=O)C(Nc2ccc(Cl)c(C(=O)O)c2)=C(c2ccc(Cl)cc2)C1=O` [SB-404290], the “%Inh” value came out at 9% in the assay on DAPK2 (setting [1]); 14% in the assay on DAPK3 (setting [1]); 0% in the assay with DCAMKL1 (setting [1]); 6% with DCAMKL2; 10% with DCAMKL3 (setting [1]); 0% with DDR1 (setting [1]). The “%Inh” value in the assay with DDR2, in the assay on DLK (setting [1]), in the assay with DMPK2 (setting [1]) and with DMPK was 0% throughout.
Turning to `O=C(Nc1n[nH]c2cc(-c3cccc(F)c3F)ccc12)C1CC1` [SB-733894], the “%Inh” value with DAPK2 (setting [1]) turned out to be 24%; in the assay on DAPK3 (setting [1]), 35%; in the assay with DCAMKL1 (setting [1]) it was 21%; in the assay with DCAMKL2, 0%; in the assay with DCAMKL3 (setting [1]), 0%; in the assay on DDR1 (setting [1]) it was 0%. The “%Inh” value in the assay with DDR2, in the assay with DLK (setting [1]), with DMPK2 (setting [1]) and with DMPK was 0% each time.
In the case of `O=C(Nc1n[nH]c2nc(-c3nccs3)c(Br)cc12)C1CCCC1` [SB-742609], the “%Inh” value in the assay with DAPK2 (setting [1]) came to 0%; with DAPK3 (setting [1]) it was 5%; in the assay on DCAMKL1 (setting [1]), 9%; in the assay with DCAMKL2, 16%; in the assay with DCAMKL3 (setting [1]) it was 0%; in the assay on DDR1 (setting [1]), 0%. For the same compound, the “%Inh” value in the assay with DDR2 is listed as 11%; in the assay on DLK (setting [1]), 14%; with DMPK2 (setting [1]) it was 0%; with DMPK, 0%.
As for `Cn1ccc2ncnc(Oc3cccc(C(=O)Nc4ccccc4)c3)c21`, the “%Inh” value with DAPK2 (setting [1]) is 24%; with DAPK3 (setting [1]), 0%; in the assay on DCAMKL1 (setting [1]), 28%; in the assay with DCAMKL2, 0%; in the assay on DCAMKL3 (setting [1]) it was 0%; in the assay on DDR1 (setting [1]) it was 0%. Moreover, the “%Inh” value with DDR2 was 9%; in the assay on DLK (setting [1]), 0%; with DMPK2 (setting [1]) it was 0%; in the assay on DMPK, 11%.
As for `CN(C)CCN(C)C(=O)c1cc(-c2ccncc2)c(-c2ccc(Cl)c(O)c2)o1.Cl.Cl` [SB-710397], the “%Inh” value with DAPK2 (setting [1]) is on record as 0%; in the assay on DAPK3 (setting [1]) it was 33%; in the assay with DCAMKL1 (setting [1]), 56%; with DCAMKL2, 9%; in the assay on DCAMKL3 (setting [1]) it was 0%; in the assay on DDR1 (setting [1]), 34%. Further, the “%Inh” value came out at 38% with DDR2, 34% in the assay with DLK (setting [1]), 47% in the assay on DMPK2 (setting [1]) and 0% in the assay on DMPK.
For `CSc1nn2c(=O)cc(N3CCOCC3)nc2n1Cc1cccc(C(F)(F)F)c1C` [GSK2363608], the “%Inh” value in the assay with DAPK2 (setting [2]) was 9% and 0%; in the assay with DAPK3 (setting [2]), 27% and 0%; in the assay on DCAMKL1 (setting [2]), 10% and 0%; in the assay with DCAMKL2, 0%; in the assay on DCAMKL3 (setting [2]) it was 34% and 0%; in the assay with DDR1 (setting [2]) it was 7% and 4%. The “%Inh” value in the assay on DDR2 is 0%; with DLK (setting [2]) it was 34% and 0%; in the assay on DMPK2 (setting [2]), 24% and 2%; with DMPK, 0%.
Take `Cc1cccc(-c2nc(-c3ccc(S(C)(=O)=O)cc3)sc2-c2ccnc(NCCc3ccccc3)c2)c1`: the “%Inh” value in the assay on DAPK2 (setting [1]) was 15%; with DAPK3 (setting [1]), 0%; in the assay with DCAMKL1 (setting [1]) it was 5%; in the assay on DCAMKL2, 0%; in the assay with DCAMKL3 (setting [1]) it was 8%; with DDR1 (setting [1]), 98.1%. Further, the “%Inh” value turned out to be 79% with DDR2, 0% in the assay with DLK (setting [1]), 10% in the assay with DMPK2 (setting [1]) and 16% with DMPK.
With `Cc1ccc(NC(=O)Nc2cccc(Cl)c2)cc1-c1ccc(C(=O)Nc2ccncc2)cc1` [GSK1398468], the “%Inh” value came to 0% in the assay on DAPK2 (setting [1]); 22% in the assay with DAPK3 (setting [1]); 17% with DCAMKL1 (setting [1]); 0% in the assay on DCAMKL2; 0% with DCAMKL3 (setting [1]); 99.7% with DDR1 (setting [1]). In addition, the “%Inh” value amounted to 72% with DDR2, 25% in the assay with DLK (setting [1]), 8% in the assay with DMPK2 (setting [1]) and 0% in the assay on DMPK.
